Laboratory results: PubChem BioAssay AID1159580 (chemical genetic matrix, 2015)
“And” between values parts separate entries of the source, which are not always exact repeats. Identical values can stand only once. In all, about 5,500 compounds went through this assay and about 2,000 (36%) were called active. Not shown: some 18% with an inconclusive outcome. No stated cut-off is given here; in the data, active means normalized growth mostly below about 0.91 (no sharp cut-off); inconclusive means no clear call, values can overlap the other calls; inactive means mostly above about 0.92. This is one part of the list.

Assay: chemical genetic growth profiling, strain panel (AID 1159580);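 further: tested at 20 µM; growth read once vehicle control cultures reached saturation at 30 °C; 1 = growth at the plate median or of vehicle wells; lower values mean less growth of the strain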
Settings: S. cerevisiae deletion strains, growth OD

Measured: normalized growth

NC[C@H]1O[C@H](O[C@H]2[C@H](O)[C@@H](O[C@H]3O[C@H](CO)[C@@H](O)[C@H](N)[C@H]3O)[C@H](N)C[C@@H]2N)[C@H](N)C[C@@H]1O
inactive: locus YAL013W, strain DEP1, hits give low values 1 | locus YAL021C, strain ccr4, hits give low values 0.979 | locus YAL026C, strain drs2, hits give low values 1.01 | locus YAL030W, strain snc1, hits give low values 1.01 | locus YBL061C, strain skt5, hits give low values 1.01 | locus YBR009C, strain hhf1, hits give low values 1.05 | locus YBR021W, strain FUR4, hits give low values 1.02 | locus YBR023C, strain chs3, hits give low values 1.01 | locus YBR171W, strain sec66, hits give low values 1.01 | locus YBR229C, strain ROT2, hits give low values 1.01 | locus YBR231C, strain swc5, hits give low values 0.987 | locus YBR279W, strain paf1, hits give low values 1.02 | locus YCL011C, strain gbp2, hits give low values 1.02 | locus YCL016C, strain dcc1, hits give low values 1.02 | locus YCL029C, strain bik1, hits give low values 1.02 | locus YCL061C, strain MRC1, hits give low values 0.994 | locus YCL069W, strain vba3, hits give low values 1.01 | locus YCR088W, strain abp1, hits give low values 1.01 | locus YDL005C, strain med2, hits give low values 1 | locus YDL035C, strain GPR1, hits give low values 1 | locus YDL040C, strain nat1, hits give low values 1.02 | locus YDL074C, strain BRE1, hits give low values 0.971 | locus YDL101C, strain DUN1, hits give low values 0.997 | locus YDL134C, strain PPH21, hits give low values 1.01 | locus YDL185W, strain tfp1, hits give low values 1 | locus YDL192W, strain arf1, hits give low values 1.01 | locus YDR001C, strain nth1, hits give low values 1.01 | locus YDR069C, strain doa4, hits give low values 0.985 | locus YDR101C, strain arx1, hits give low values 1.02 | locus YDR137W, strain rgp1, hits give low values 0.99 | locus YDR159W, strain sac3, hits give low values 0.987 | locus YDR162C, strain NBP2, hits give low values 1.01 | locus YDR195W, strain ref2 1.01 | locus YDR297W, strain sur2, hits give low values 1.01 | locus YDR318W, strain mcm21, hits give low values 1.02 | locus YDR334W, strain swr1, hits give low values 1.02 | locus YDR335W, strain msn5, hits give low values 1.01 | locus YDR388W, hits give low values 1.02 | locus YDR392W, strain spt3, hits give low values 0.907 | locus YDR502C, strain sam2, hits give low values 1 | locus YEL003W, strain gim4, hits give low values 1.03 | locus YEL037C, strain rad23, hits give low values 1.02 | locus YEL061C, strain CIN8 (second series), hits give low values 1.02 | locus YEL061C, strain CIN8, hits give low values 0.988 | locus YER015W, strain faa2, hits give low values 1.02 | locus YER016W, strain bim1, hits give low values 1.01 | locus YER110C, hits give low values 1.01 | locus YER111C, strain swi4, hits give low values 1.01 | locus YER155C, strain BEM2 (second series), hits give low values 0.911 | locus YER155C, strain BEM2, hits give low values 1.02 | locus YER167W, strain BCK2, hits give low values 1.01 | locus YFR010W, strain ubp6, hits give low values 1.02 | locus YGL078C, strain dbp3, hits give low values 1 | locus YGL086W, strain mad1, hits give low values 0.991 | locus YGL167C, strain pmr1, hits give low values 1.01 | locus YGL173C, strain kem1, hits give low values 1.01 | locus YGL227W, strain vid30, hits give low values 1.01 | locus YGL240W, strain doc1, hits give low values 0.978 | locus YGL248W, strain PDE1, hits give low values 0.999 | locus YGL253W, strain hxk2, hits give low values 1.01 | locus YGR135W, strain pre9, hits give low values 1.01 | locus YGR252W, strain gcn5, hits give low values 0.944 | locus YHR013C, strain ard1, hits give low values 0.952 | locus YHR027C, strain rpn1, hits give low values 1.02 | locus YHR030C, strain SLT2, hits give low values 1.01 and 0.98 | locus YHR079C, strain IRE1 (second series), hits give low values 1.02 | locus YHR079C, strain IRE1, hits give low values 0.985 | locus YHR094C, strain hxt1, hits give low values 1.02 | locus YHR129C, strain ARP1, hits give low values 1.01 | locus YHR142W, strain chs7, hits give low values 1.03 | locus YHR200W, strain rpn10, hits give low values 1.01 | locus YIL066C, strain RNR3, hits give low values 1 | locus YIL073C, strain SPO22, hits give low values 1.05 | locus YIL125W, strain kgd1, hits give low values 1 | locus YIR030C, strain dcg1, hits give low values 1.02 | locus YJL092W, strain hpr5, hits give low values 1.02 | locus YJL095W, strain BCK1 (second series), hits give low values 1.04 | locus YJL095W, strain BCK1, hits give low values 0.985 and 0.999 | locus YJL115W, strain asf1, hits give low values 1.01 | locus YJL129C, strain trk1, hits give low values 1 | locus YJL134W, strain LCB3, hits give low values 1.01 | locus YJL154C, strain vps35, hits give low values 1.02 | locus YJL164C, strain tpk1, hits give low values 1.03 | locus YJL166W, strain qcr8, hits give low values 0.979 | locus YJL168C, strain set2, hits give low values 1.01 | locus YJL187C, strain SWE1 (second series), hits give low values 1 | locus YJL187C, strain SWE1, hits give low values 1.03 | locus YJR043C, strain POL32, hits give low values 0.98 | locus YJR066W, strain TOR1, hits give low values 0.951
